# Experimental data: publication PMC7862700, “An all-to-all approach to the identification of sequence-specific readers for epigenetic DNA modifications on cytosine”
# How the values were obtained:
# Test in all cases: DAPPL (digital affinity profiling via proximity ligation, sequencing); 10 mM Tris-HCl pH 7.5, 50 mM NaCl, 1 mM DTT, 4% glycerol, room temperature, 30 min; GST-TFs on glutathione beads, 16-mer random dsDNA library, 0.1% formaldehyde crosslink after washing; high values mean tight binding
# ERG = biological target: T1, ERG (Homo sapiens, UniProt P11308 1-479); settings: protein: recombinant; tags: N-terminal GST; dsDNA, one strand shown
# T1 sequence: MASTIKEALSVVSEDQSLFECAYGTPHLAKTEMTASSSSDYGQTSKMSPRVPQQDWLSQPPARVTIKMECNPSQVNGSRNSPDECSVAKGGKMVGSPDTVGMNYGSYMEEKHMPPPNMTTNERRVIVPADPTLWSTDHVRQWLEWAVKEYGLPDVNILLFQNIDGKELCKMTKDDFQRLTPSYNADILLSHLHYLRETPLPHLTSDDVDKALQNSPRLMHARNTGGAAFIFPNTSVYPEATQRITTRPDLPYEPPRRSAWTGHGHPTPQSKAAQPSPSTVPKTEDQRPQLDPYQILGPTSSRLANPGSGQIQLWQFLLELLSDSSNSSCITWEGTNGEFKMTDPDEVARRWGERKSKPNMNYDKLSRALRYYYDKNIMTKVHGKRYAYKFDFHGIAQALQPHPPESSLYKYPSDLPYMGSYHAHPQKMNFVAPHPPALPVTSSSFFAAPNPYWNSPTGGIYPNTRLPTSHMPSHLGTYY
# Method in brief: (§1)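 Binding signal is each hexamer's read frequency for a factor divided by its frequency in the tag-only sample. The factors were GST-fused human transcription factors from yeast, captured on glutathione beads, DNA-barcoded and pooled with that sample. Pools were incubated with 200 nmole of a random double-stranded 16-mer DNA library in Tris/NaCl/DTT/glycerol buffer at room temperature for 30 min, then washed, crosslinked with 0.1% formaldehyde, proximity-ligated with BsaI/T4 ligase (1 h, 37 °C), PCR-amplified and sequenced on an Illumina NextSeq500.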
# ELF1 = ELF1 (Homo sapiens, UniProt P32519 1-619); settings: protein: recombinant; tags: N-terminal GST; dsDNA, one strand shown
# ELF1, sequence (P32519 whole entry): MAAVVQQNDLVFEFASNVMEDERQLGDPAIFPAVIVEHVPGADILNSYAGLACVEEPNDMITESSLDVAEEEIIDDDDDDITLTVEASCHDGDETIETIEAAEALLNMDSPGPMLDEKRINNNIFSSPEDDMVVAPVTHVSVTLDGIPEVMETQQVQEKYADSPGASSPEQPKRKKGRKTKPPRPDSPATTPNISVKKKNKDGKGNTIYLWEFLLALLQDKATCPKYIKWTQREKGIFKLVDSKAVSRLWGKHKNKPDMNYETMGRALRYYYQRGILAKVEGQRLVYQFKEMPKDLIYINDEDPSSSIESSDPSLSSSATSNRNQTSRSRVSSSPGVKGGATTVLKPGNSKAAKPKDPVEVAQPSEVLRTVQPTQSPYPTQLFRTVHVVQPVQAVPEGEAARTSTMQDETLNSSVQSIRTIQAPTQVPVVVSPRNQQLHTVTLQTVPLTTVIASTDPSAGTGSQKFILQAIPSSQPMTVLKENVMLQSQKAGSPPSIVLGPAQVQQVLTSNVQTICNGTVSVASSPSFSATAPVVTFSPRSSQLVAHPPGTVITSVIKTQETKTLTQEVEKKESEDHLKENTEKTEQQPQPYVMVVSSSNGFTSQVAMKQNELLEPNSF
# Method in brief: as §1
# EHF = biological target: T2, EHF (Homo sapiens, UniProt Q9NZC4 1-300); settings: protein: recombinant; tags: N-terminal GST; dsDNA, one strand shown
# T2 sequence: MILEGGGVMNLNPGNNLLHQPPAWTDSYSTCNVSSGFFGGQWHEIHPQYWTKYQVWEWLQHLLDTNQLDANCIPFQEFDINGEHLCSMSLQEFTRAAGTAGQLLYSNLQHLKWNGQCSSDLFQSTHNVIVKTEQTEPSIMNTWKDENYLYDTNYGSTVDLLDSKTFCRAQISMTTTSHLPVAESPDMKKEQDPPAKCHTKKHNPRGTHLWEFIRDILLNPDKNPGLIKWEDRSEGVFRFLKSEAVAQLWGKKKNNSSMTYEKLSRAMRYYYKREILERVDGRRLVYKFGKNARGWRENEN
# Method in brief: as §1
# FEV = biological target: T3, FEV (Homo sapiens, UniProt Q99581 1-238); settings: protein: recombinant; tags: N-terminal GST; dsDNA, one strand shown
# T3 sequence: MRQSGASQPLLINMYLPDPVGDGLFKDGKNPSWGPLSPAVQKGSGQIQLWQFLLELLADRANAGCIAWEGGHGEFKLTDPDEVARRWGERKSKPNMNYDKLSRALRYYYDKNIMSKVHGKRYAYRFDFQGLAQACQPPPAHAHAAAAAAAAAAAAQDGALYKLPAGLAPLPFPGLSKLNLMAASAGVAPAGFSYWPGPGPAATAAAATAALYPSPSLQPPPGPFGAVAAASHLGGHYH
# Method in brief: as §1
# HSF1 = HSF1 (Homo sapiens, UniProt Q00613 1-529); settings: protein: recombinant; tags: N-terminal GST; chain copies: 3; dsDNA, one strand shown
# HSF1, sequence (Q00613 whole entry): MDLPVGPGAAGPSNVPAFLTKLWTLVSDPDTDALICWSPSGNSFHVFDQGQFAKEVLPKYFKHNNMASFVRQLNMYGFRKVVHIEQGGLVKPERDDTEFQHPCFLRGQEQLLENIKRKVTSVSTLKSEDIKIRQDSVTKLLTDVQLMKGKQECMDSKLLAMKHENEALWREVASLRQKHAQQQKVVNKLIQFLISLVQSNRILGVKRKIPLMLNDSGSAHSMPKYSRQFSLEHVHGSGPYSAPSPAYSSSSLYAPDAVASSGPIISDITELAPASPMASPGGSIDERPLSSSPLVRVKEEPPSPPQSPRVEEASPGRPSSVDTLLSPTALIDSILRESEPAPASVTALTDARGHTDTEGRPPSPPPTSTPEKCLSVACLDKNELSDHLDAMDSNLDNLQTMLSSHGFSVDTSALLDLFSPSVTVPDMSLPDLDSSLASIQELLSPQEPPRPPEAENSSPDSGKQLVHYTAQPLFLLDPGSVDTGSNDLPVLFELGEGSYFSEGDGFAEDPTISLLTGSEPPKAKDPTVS
# Method in brief: as §1
# ELF4 = ELF4 (Homo sapiens, UniProt Q99607 1-663); settings: protein: recombinant; tags: N-terminal GST; dsDNA, one strand shown
# ELF4, sequence (Q99607 whole entry): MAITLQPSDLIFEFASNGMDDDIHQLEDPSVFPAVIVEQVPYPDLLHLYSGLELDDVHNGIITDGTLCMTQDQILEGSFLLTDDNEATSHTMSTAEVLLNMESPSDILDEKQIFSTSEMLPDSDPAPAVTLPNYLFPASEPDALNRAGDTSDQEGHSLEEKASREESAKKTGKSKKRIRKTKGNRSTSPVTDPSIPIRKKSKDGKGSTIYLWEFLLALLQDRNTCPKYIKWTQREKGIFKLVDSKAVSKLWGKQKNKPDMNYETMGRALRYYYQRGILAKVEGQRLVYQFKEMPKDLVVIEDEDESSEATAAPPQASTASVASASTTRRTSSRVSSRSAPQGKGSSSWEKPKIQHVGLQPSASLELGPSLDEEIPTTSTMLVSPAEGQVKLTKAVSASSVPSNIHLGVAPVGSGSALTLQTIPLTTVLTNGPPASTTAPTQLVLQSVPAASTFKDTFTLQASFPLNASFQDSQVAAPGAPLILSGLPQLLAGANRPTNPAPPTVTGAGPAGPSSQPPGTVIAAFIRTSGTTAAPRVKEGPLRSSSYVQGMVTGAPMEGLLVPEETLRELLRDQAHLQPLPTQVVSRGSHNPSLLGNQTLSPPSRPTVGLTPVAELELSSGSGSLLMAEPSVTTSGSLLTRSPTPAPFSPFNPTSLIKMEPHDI
# Method in brief: as §1
# ELK4 = biological target: T4, ELK4 (Homo sapiens, UniProt P28324-2 1-405); settings: protein: recombinant; tags: N-terminal GST; dsDNA, one strand shown
# T4 sequence: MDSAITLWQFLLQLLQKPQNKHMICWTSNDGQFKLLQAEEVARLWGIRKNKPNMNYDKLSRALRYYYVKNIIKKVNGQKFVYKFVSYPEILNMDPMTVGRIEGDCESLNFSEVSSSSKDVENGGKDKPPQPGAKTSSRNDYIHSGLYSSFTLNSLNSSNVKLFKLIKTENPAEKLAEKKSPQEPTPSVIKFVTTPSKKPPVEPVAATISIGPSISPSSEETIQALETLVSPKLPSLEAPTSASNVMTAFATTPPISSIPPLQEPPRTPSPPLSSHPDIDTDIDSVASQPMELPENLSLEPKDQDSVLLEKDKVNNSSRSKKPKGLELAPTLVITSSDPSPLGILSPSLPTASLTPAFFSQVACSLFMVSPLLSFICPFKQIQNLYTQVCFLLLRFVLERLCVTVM
# Method in brief: as §1
# ETV2 = biological target: T5, ETV2 (Homo sapiens, UniProt O00321 1-342); settings: protein: recombinant; tags: N-terminal GST; dsDNA, one strand shown
# T5 sequence: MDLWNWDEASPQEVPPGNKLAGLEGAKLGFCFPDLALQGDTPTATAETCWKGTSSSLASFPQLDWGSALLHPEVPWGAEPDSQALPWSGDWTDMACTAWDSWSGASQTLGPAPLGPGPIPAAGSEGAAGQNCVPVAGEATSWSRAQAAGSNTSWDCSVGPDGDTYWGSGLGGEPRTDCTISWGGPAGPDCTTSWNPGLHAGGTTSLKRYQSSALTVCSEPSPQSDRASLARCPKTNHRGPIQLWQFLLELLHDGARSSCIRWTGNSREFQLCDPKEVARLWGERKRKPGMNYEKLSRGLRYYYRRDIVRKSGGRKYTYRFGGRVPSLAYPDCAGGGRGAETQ
# Method in brief: as §1
# CRX = CRX (Homo sapiens, UniProt O43186 1-299); settings: protein: recombinant; tags: N-terminal GST; dsDNA, one strand shown
# CRX, sequence (O43186 whole entry): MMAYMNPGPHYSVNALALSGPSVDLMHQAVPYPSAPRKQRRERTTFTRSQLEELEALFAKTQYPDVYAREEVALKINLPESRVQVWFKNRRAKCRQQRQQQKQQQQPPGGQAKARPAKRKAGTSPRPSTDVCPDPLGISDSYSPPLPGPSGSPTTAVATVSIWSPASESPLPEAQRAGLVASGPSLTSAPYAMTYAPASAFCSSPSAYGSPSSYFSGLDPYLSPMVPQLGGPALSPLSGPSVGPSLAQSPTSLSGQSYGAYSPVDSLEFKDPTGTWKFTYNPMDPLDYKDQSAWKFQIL
# Method in brief: as §1
# ETV1 = ETV1 (Homo sapiens, UniProt P50549 1-477); settings: protein: recombinant; tags: N-terminal GST; dsDNA, one strand shown
# ETV1, sequence (P50549 whole entry): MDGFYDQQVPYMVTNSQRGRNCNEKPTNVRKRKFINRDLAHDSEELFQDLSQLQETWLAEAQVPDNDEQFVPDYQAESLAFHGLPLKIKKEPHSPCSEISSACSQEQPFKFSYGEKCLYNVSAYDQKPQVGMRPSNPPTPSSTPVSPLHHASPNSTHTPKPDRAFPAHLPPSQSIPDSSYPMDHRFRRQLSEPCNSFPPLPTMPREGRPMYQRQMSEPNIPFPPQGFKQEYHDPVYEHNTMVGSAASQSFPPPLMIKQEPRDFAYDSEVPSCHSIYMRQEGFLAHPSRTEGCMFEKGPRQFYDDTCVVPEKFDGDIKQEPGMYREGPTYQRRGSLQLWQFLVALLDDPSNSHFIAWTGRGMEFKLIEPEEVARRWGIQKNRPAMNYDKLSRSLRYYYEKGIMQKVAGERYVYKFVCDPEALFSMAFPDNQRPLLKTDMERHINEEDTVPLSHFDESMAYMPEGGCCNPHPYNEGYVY
# Method in brief: as §1
# ETV3L = biological target: T6, ETV3L (Homo sapiens, UniProt Q6ZN32 1-361); settings: protein: recombinant; tags: N-terminal GST; dsDNA, one strand shown
# T6 sequence: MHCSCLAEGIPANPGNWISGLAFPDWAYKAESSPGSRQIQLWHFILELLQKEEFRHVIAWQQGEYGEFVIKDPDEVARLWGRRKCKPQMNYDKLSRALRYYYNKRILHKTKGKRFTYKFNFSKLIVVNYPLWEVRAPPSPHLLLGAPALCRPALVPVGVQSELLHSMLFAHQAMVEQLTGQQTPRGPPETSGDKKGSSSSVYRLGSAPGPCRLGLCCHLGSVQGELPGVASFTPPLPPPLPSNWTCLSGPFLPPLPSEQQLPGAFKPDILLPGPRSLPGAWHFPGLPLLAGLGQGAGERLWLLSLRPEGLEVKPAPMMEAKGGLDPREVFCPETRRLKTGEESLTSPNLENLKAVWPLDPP
# Method in brief: as §1
# ETS2 = biological target: T7, ETS2 (Homo sapiens, UniProt P15036 1-469); settings: protein: recombinant; tags: N-terminal GST; dsDNA, one strand shown
# T7 sequence: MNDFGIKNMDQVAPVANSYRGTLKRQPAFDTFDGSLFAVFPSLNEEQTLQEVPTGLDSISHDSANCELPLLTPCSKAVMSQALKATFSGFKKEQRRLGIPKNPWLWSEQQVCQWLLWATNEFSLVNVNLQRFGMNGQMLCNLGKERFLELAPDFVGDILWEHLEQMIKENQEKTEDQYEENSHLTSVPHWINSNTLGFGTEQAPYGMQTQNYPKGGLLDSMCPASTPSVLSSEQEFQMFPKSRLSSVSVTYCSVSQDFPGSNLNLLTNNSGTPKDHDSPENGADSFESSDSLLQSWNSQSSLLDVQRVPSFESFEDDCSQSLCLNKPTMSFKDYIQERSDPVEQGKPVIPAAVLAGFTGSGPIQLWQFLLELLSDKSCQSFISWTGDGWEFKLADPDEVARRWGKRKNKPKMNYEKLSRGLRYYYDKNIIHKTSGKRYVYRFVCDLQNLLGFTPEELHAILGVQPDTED
# Method in brief: as §1
# SPDEF = biological target: T8, SPDEF (Homo sapiens, UniProt O95238 1-335); settings: protein: recombinant; tags: N-terminal GST; dsDNA, one strand shown
# T8 sequence: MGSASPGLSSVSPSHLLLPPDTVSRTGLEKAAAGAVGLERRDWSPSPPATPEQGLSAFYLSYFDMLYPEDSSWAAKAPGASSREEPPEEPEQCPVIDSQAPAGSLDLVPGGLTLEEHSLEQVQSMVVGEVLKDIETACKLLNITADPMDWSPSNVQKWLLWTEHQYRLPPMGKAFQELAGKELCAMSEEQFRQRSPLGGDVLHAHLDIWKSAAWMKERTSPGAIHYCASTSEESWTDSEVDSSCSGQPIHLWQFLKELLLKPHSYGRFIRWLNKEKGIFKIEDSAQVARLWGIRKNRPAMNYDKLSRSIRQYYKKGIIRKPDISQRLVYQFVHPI
# Method in brief: as §1
# ETV7 = biological target: T9, ETV7 (Homo sapiens, UniProt Q9Y603 1-341); settings: protein: recombinant; tags: N-terminal GST; dsDNA, one strand shown
# T9 sequence: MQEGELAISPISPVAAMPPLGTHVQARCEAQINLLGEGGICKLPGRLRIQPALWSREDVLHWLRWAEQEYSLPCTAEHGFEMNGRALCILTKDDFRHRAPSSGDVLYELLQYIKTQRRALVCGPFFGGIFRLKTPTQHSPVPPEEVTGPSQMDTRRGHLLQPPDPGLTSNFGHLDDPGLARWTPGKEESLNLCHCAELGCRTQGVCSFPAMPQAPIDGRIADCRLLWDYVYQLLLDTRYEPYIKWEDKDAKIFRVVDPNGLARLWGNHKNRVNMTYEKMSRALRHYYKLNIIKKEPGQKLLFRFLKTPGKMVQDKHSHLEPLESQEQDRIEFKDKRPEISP
# Method in brief: as §1
# ETV3 = biological target: T10, ETV3 (Homo sapiens, UniProt P41162-2 1-143); settings: protein: recombinant; tags: N-terminal GST; dsDNA, one strand shown
# T10 sequence: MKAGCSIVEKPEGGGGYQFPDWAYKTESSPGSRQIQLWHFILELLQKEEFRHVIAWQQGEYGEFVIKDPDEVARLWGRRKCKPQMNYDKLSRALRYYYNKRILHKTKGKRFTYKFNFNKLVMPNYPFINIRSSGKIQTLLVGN
# Method in brief: as §1
# ETV6 = ETV6 (Homo sapiens, UniProt P41212 1-452); settings: protein: recombinant; tags: N-terminal GST; dsDNA, one strand shown
# ETV6, sequence (P41212 whole entry): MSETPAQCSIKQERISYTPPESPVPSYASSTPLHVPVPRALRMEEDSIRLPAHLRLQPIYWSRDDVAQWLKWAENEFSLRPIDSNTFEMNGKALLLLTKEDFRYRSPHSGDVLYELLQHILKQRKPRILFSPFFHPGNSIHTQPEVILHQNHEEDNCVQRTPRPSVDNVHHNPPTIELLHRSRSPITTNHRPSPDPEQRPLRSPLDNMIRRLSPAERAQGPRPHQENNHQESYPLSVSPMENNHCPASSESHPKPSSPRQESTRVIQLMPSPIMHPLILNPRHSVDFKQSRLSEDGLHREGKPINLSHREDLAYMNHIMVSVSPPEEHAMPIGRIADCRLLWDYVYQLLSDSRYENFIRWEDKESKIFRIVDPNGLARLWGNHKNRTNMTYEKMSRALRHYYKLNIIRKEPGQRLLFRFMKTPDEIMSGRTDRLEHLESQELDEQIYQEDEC
# Method in brief: as §1
sequence,measurement,setting,value
ATTAGT,binding signal,ERG,"1.01 fold enrichment (6-mer frequency, TF over GST control)"
same,binding signal,ELF1,"1.03 fold enrichment (6-mer frequency, TF over GST control)"
same,binding signal,EHF,"1 fold enrichment (6-mer frequency, TF over GST control)"
same,binding signal,FEV,"1.01 fold enrichment (6-mer frequency, TF over GST control)"
same,binding signal,HSF1,"1.69 fold enrichment (6-mer frequency, TF over GST control)"
same,binding signal,ELF4,"1.06 fold enrichment (6-mer frequency, TF over GST control)"
same,binding signal,ELK4,"1.2 fold enrichment (6-mer frequency, TF over GST control)"
same,binding signal,ETV2,"1.12 fold enrichment (6-mer frequency, TF over GST control)"
same,binding signal,CRX,"2.44 fold enrichment (6-mer frequency, TF over GST control)"
same,binding signal,ETV1,"1.03 fold enrichment (6-mer frequency, TF over GST control)"
same,binding signal,ETV3L,"1.03 fold enrichment (6-mer frequency, TF over GST control)"
same,binding signal,ETS2,"1.01 fold enrichment (6-mer frequency, TF over GST control)"
same,binding signal,SPDEF,"1.06 fold enrichment (6-mer frequency, TF over GST control)"
same,binding signal,ETV7,"1.08 fold enrichment (6-mer frequency, TF over GST control)"
same,binding signal,ETV3,"1.01 fold enrichment (6-mer frequency, TF over GST control)"
same,binding signal,ETV6,"1.01 fold enrichment (6-mer frequency, TF over GST control)"
